Results on 40 molecules are retold here after ChEMBL document CHEMBL1157539, “Thousands of chemical starting points for antimalarial lead identification” (Nature, 2010).

Broadly, the Inhibition is the relative decrease from the control value, in per cent. Higher therefore signals a response far below the control.

The test has as its system HepG2. Nature of the test: GSK_TCMDC: Percent inhibition of human HepG2 cell line. Test compounds present at 10uM. The test is classed as functional.
Regarding `Cl.O=C(Nc1ccccc1Br)N[C@@H]1CCN(c2ccnc3ccccc23)C1`, the Inhibition was 25%. Then `CC(C)(C)N1CCC(N(Cc2ccc(-c3ccc(C(F)(F)F)cc3)cc2)C(=O)Cn2c(CCc3cccc(F)c3F)nc(=O)c3cccnc32)CC1.O=C(O)C(O)C(O)C(=O)O`, with 94%; and `O=C(c1ccc([N+](=O)[O-])o1)N1CCC(Cc2ccc(C(F)(F)F)cc2)CC1`, with 38%. In the case of `CN1CCN(c2ccnc3cc4c(cc23)N(Cc2ccccc2)CC4)CC1` it was 0%; in that of `O=C(/C=C/c1ccc(Cl)c(Cl)c1)NCCCCCN1CCC(NC(=O)Nc2ccc(Oc3ccccc3)cc2)C1` (stereo not given), 35%.

On to `O=C(NCc1ccc(C(=O)NCc2cccc3ccccc23)cc1)c1ccc(O)c(-c2ccc(Cl)c(Cl)c2)c1`, for which the Inhibition came out at 0%.

Turning to `COc1ccc(Nc2cc(C)c3cc(NC(=O)c4ccncc4)ccc3n2)cc1`, the Inhibition amounted to 0%. Then `COc1ccc(S(=O)(=O)Nc2ccc(C(=O)NCc3ccc(C(F)(F)F)cc3)cc2)cc1N1CCN(CC2CC2)CC1.O=C(O)C(F)(F)F`, with 34%; and `Br.C=CCc1cccc(OC)c1OCCCON1C(=N)N=C(N)NC1(C)C`, with 58%. For `Cc1ccnc(NC(c2cccc(Cl)c2Cl)c2ccc3cccnc3c2O)c1` (stereo not given), the Inhibition amounted to 46%. `Cl.NC1=NC(c2ccccc2)N(c2ccc(Cl)c(Cl)c2)C(N)=N1` (stereo not given) showed an Inhibition of 13%. Then `CC(CCCCC(=O)Nc1ccc(CC(C)NCCc2cccc(Cl)c2)cc1)NCCc1cccc(Cl)c1` (stereo not given), with 28%.

Regarding `O=C(NC1CCCCC1)N(Cc1ccc(-c2cccc(CNCc3ccc4c(c3)OCO4)c2)cc1)C1CCN(Cc2ccccc2)CC1.O=C(O)C(F)(F)F`, the Inhibition turned out to be 23%.

On to `COc1cc(C(=O)NCCCN2CCN(c3cc(Cl)ccc3OC)CC2)ccc1-c1nc2cc(Cl)c(Cl)cc2[nH]1`, for which the Inhibition stood at 12%. Then `O=C(/C=C/c1ccccc1O)NCCCCCN1CCC(c2c[nH]c3ccccc23)CC1`, with 7%. Then `O=C(c1ccc(F)c(F)c1)N1CCOC(CCN2CCC(c3ccccc3)CC2)(c2ccc(Cl)c(Cl)c2)C1` (stereo not given), with 51%. In the case of `CCCC(C(=O)OCCN(CC)CC)(c1ccc(Cl)cc1)c1ccc(Cl)cc1.Cl` it was 7%; in that of `Cc1ccc(Nc2nccc(Nc3ccc4c(c3)nc(Nc3cc(C(C)(C)C)on3)n4C)n2)cc1S(C)(=O)=O`, 30%.

As to `O=C(NCC1CCN(Cc2ccc3c(c2)OCCO3)C1)c1cc(-c2cccc(C(F)(F)F)c2)cs1.O=C(O)C(F)(F)F` (stereo not given), the Inhibition was determined as 31%. With `Cc1cccc(N2CCN(C3CCC(NC(=O)c4cc5ccccc5[nH]4)CC3)CC2)c1C` (stereo not given), the Inhibition is given as 49%. Then `COc1cc(OC)cc(C(=O)Nc2cccc(-c3cn4ccc(C)cc4n3)c2)c1`, with 4%; and `N#Cc1cc([N+](=O)[O-])ccc1-n1nc(C(N)=O)n(Cc2cccc(F)c2)c1=S`, with 6%.

With `CC(=O)N1CCC(C(=O)Nc2ccc(-c3cccc(-c4nc5cccc(C)c5[nH]4)c3)cc2)CC1`, the Inhibition is reported as 85%. For the molecule `CCCCCC(NCCCC)c1ccc(OCCOc2ccc(C(CCCCC)NCCCC)cc2)cc1.Cl` (stereo not given), the Inhibition is given as 99%. Then `CCC[C@@H]([C@@H](CC1CCCCC1)C(=O)N[C@H](C(=O)Nc1ccccn1)[C@H](C)CC)N(O)C=O`, with 24%; and `CC(Nc1cc(-c2ccccn2)nc(-c2ccccn2)n1)c1ccccc1` (stereo not given), with 61%. Molecule `COc1ccc2c(c1C1CCN(CCCCNC(=O)c3ccc(-c4ccc(Cl)cn4)cc3)CC1)CCCC2` had an Inhibition of 29%. Then `CC(C)(C)c1ccc(CNC(=O)c2ccc(-c3nc4cc(C(C)(C)C)ccc4[nH]3)cc2)cc1`, with 21%; and `Cc1ccc(NC(=O)c2ccc(Cl)c(Cl)c2)cc1-c1ccc(C(=O)Nc2ccncc2)cc1`, with 39%; and `Cc1cccc2nc(-c3cccc(-c4cccc(NC(=O)c5c[nH]cn5)c4)c3)[nH]c12`, with 2%. Then `Cc1nnc(-c2ccc3ccccc3c2)c2cn(-c3cccc([N+](=O)[O-])c3)nc12`, with 29%; and `Cl.N#Cc1cccc(/C=C/C(=O)NC2CCC(CCN3CCc4ccc(-c5cnccn5)cc4CC3)CC2)c1` (stereo not given), with 22%; and `O=C1c2cc(I)ccc2SC1c1ccccc1` (stereo not given), with 0%.

As for `CC(=O)N1CCN(c2ccc(NC(=O)c3oc(-c4ccccc4)nc3C(F)(F)F)cn2)CC1`, the Inhibition was determined as 0%.

`Cc1ccc(NC(=O)c2ccc(N3CCN(c4ccncc4)CC3)cn2)cc1F.O=C(O)C(F)(F)F` displayed an Inhibition of 2%. Then `CN(C)c1ccc(CN2CCC(CNC(=O)c3cc(-c4cccc(F)c4)cs3)C2)cc1.O=C(O)C(F)(F)F` (stereo not given), with 48%; and `O=C(NCCc1ccccc1)[C@H](Cc1ccccc1)Nc1ccnc(NCC2CCCCC2)n1.O=C(O)C(F)(F)F`, with 11%; and `N=C(Nc1nc(-c2ccccn2)cc2ccccc12)c1cccc(Cl)c1`, with 54%. In the case of `NCc1cccc(-c2ccccc2CNC2CCN(Cc3ccccc3)CC2)c1.O=C(O)C(F)(F)F`, the Inhibition was 0%. Then `CCN(CCCN1CCCCC1)c1cc(C)nc(Nc2ccc(C)cc2Br)n1.O=C(O)C(F)(F)F`, with 49%.
